Records with an inconclusive call do not appear. The source made the active and inactive calls. Unless noted, the call rests on the fitted dose curve; in most records, active means well fitted curve in the direction sought with a large enough effect in the repeat runs; inconclusive means weak or mixed curves; inactive means no such curve, though single readings can be large; an effect the other way counts as inactive or inconclusive.
Experiments:
[1] = biological target: Nuclear receptor subfamily 1 group I member 2 (Homo sapiens) (UniProt O75469); assay: Human pregnane X receptor (PXR) activation by small molecules, qHTS assay (AID 1346985); further: nearly all actives have a fitted effect of over 40% in size
Summary of the method: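 DPX-2 cells (HepG2 co-transfected with a PXR response element and a CYP3A4-promoter luciferase construct) were seeded at 2,000 per well, rested 5 hr at 37C, then exposed to DMSO-dissolved compounds for 24 hr. Activation was read as luciferase luminescence.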

[2] = biological target: Thyrotropin receptor (Homo sapiens) (UniProt P16473); assay: qHTS assay to identify small molecule antagonists of the thyroid stimulating hormone receptor (TSHR) signaling pathway (AID 1259385; calls by dose curve; further: nearly all actives have a fitted effect of over 20% in size)
Summary of the method: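 Antagonist mode: compound-treated TSHR-expressing HEK293 cells were stimulated with 1.5 ng/mL TSH (final) in presence of Ro20-1724 for 30 min at RT. HTRF cAMP detection after 1 h; each compound tested at 15 concentrations, triplicate.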

[3] = qHTS assay to identify small molecule agonists of the estrogen receptor alpha (ER-alpha) signaling pathway in the presence of an antagonist - cell viability counter screen (AID 1259386);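 further: series mostly up to about 92 µM; cells exposed to compounds for 22 h at 37 °C before the viability read; nearly all actives have a fitted effect of over 30% in size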
Summary of the method: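 Cell viability in VM7Luc4E2 cells (endogenous full-length ER-alpha) measured by CellTiter-Fluor fluorescence in the same wells as the luciferase screen. Cells pre-cultured 5 days in charcoal-stripped serum, then treated 22 h with compounds at 15 concentrations plus 10.0nM ICI-182,780.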

[4] = biological target: Progesterone receptor (Homo sapiens) (UniProt P06401); assay: qHTS assay to identify small molecule agonists of the progesterone receptor (PR) signaling pathway (AID 1346784; calls by dose curve; further: nearly all actives have a fitted effect of over 30% in size)
Summary of the method: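 Agonist qHTS: compounds pinned onto 3,000 PR-UAS-bla HEK 293T cells per well in charcoal-stripped serum medium, 16hr at 37C, then beta-lactamase activity measured by LiveBLAzer FRET fluorescence after 2 hours at room temperature.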

[5] = biological target: Progesterone receptor (Homo sapiens) (UniProt P06401); assay: qHTS assay to identify small molecule antagonists of the progesterone receptor (PR) signaling pathway (AID 1346795; active means well fitted inhibition curve with a large enough effect in the signal ratio in the repeat runs, not every such curve was filed as active; the % refers to the signal ratio)
Summary of the method: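 Antagonist mode with agonist R5020 at 1 nM final and 16 hr incubation at 37C. Reporter was beta-lactamase driven by UAS in HEK293T (PR-UAS-bla), 2% charcoal-stripped serum; signal from LiveBLAzer FRET substrate, 2 hr at room temperature.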

[6] = qHTS assay to identify small molecule antagonists of the progesterone receptor (PR) signaling pathway - cell viability counter screen (AID 1346798); further: series mostly up to about 92 µM; nearly all actives have a fitted effect of over 50% in size
Summary of the method: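 Cytotoxicity read as CellTiter-Glo luminescence (30 min, room temperature) in the same wells as the beta-lactamase readout. HEK293T PR-UAS-bla cells in charcoal-stripped 2% FBS received compound and R5020, then 16 h at 37C, 5% CO2.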

[7] = qHTS assay to identify small molecule agonists of the TGF-beta/Smad signaling pathway - cell viability counter screen (AID 1346829); further: top concentration of the series differs between compounds; nearly all actives have a fitted effect of over 45% in size
Summary of the method: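 Luminescence from CellTiter-Glo, read after a 30 min room-temperature incubation, gives cell viability of SBE-bla HEK 293T cells treated 5 hr with compounds at 37 C.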

[8] = qHTS assay to identify small molecule agonists of the TGF-beta/Smad signaling pathway (AID 1346859; active means well fitted activation curve with a large enough effect in the signal ratio in the repeat runs, not every such curve was filed as active; the % refers to the signal ratio; further: series mostly up to about 77 µM)
Summary of the method: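 Fluorescence (ex 405 nm; em 460 and 530 nm) was read 2 h after LiveBLAzer FRET substrate at RT. The preceding compound treatment of overnight-plated SBE-bla HEK293T cells lasted 5 h at 37 C.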

[9] = biological target: Thyrotropin-releasing hormone receptor (Homo sapiens) (UniProt P34981); assay: qHTS assay to identify small molecule antagonists of the thyrotropin-releasing hormone receptor (TRHR) signaling pathway (AID 1346877; active means well fitted inhibition curve with a large enough effect in the repeat runs, not every such curve was filed as active; further: series mostly up to about 51 µM)
Summary of the method: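 TRHR-expressing HEK293 cells loaded with calcium dye for 2 h at 37 C; compounds pre-incubated 5 min at room temperature before TRH challenge at 1 nM final. Intracellular calcium fluorescence read kinetically for 3 min; 15 concentrations in triplicate.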

[10] = biological target: Thyrotropin-releasing hormone receptor (Homo sapiens) (UniProt P34981); assay: qHTS assay to identify small molecule agonists of the thyrotropin-releasing hormone receptor (TRHR) signaling pathway (AID 1346891; calls by dose curve; further: series mostly up to about 58 µM)
Summary of the method: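 Agonist-mode intracellular calcium readout: kinetic fluorescence over 3 min at 1 s intervals after compound addition to TRHR-HEK293 cells (18 h seeded, 2 h dye-loaded at 37 C). Fifteen concentrations, triplicates.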

[11] = Human pregnane X receptor (PXR) small molecule agonists, qHTS cell viability counter screen (AID 1346977); further: nearly all actives have a fitted effect of over 50% in size
Summary of the method: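 Same-well viability read: CellTiter-Fluor added after 23 hr compound exposure, fluorescence measured 1 hr later. Cells were PXR-Luc HepG2 seeded at 2,000/well in 5% charcoal-stripped FBS medium, rested 5 hr before dosing at 37 C.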

[12] = Caspase-3/7 induction in HepG2 cells by small molecules, qHTS assay (AID 1346978); further: nearly all actives have a fitted effect of over 15% in size
Summary of the method: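 Caspase-3/7 induction was measured by Caspase-Glo 3/7 luminescence (30 min, room temperature) after a 17 hr compound exposure of wild-type HepG2 cells seeded at 2,000 per well and pre-incubated 5 hr.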

[13] = Caspase-3/7 induction in CHO-K1 cells by small molecules, qHTS cell viability counter screen (AID 1346979); further: nearly all actives have a fitted effect of over 35% in size
Summary of the method: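 Cytotoxicity counter screen: CellTiter-Fluor added to compound-treated wild-type CHO-K1 cells at 16 h (37C, 5% CO2), fluorescence measured 1 h later; same wells as caspase-3/7 measurement.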

[14] = Caspase-3/7 induction in CHO-K1 cells by small molecules, qHTS assay (AID 1346980); further: nearly all actives have a fitted effect of over 15% in size
Summary of the method: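 Luminescent Caspase-Glo 3/7 read (30min, room temperature) quantified apoptosis induction. Cells were wild-type CHO-K1, treated with compound for 17hr at 37 C and 5% CO2.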

[15] = Caspase-3/7 induction in HepG2 cells by small molecules, qHTS cell viability counter screen (AID 1346981); further: series mostly up to about 92 µM; nearly all actives have a fitted effect of over 30% in size
Summary of the method: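 Wild-type HepG2 cells, 2,000/well, settled 5 hr at 37 C, 5% CO2 before compound addition. Viability read by CellTiter-Fluor fluorescence, reagent added after 16 hr compound exposure, then 1 hr at 37C, in the same wells as the caspase read.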

[16] = qHTS assay to identify small molecule antagonists of the TGF-beta/Smad signaling pathway - cell viability counter screen (AID 1346824); further: nearly all actives have a fitted effect of over 50% in size
Summary of the method: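 Cytotoxicity counter-screen run in the same wells as the beta-lactamase Smad reporter read: CellTiter-Glo luminescence after 30 min at room temperature. HEK 293T SBE-bla cells had 5 hr compound exposure at 37 C with TGF-beta1 (0.25 ng/mL stock).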

[17] = biological target: Nuclear receptor subfamily 1 group I member 2 (Homo sapiens) (UniProt O75469); assay: Human pregnane X receptor (PXR) small molecule agonists, qHTS assay (AID 1346982); further: nearly all actives have a fitted effect of over 35% in size
Summary of the method: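 PXR-Luc HepG2 reporter cells (CYP3A4-driven luciferase) in 5% charcoal-stripped FBS medium, plated 5 h before compound addition, then treated 24 h at 37C. Luciferase read by ONE-Glo luminescence after 30 min at room temperature.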

[18] = biological target: Nuclear receptor subfamily 1 group I member 2 (Rattus norvegicus) (UniProt Q9R1A7); assay: Rat pregnane X receptor (rPXR) activation by small molecules, qHTS assay (AID 1346983); details: rPXR luciferase reporter cells, One-Glo luminescence, 24 h; max activation: stronger effect = higher value; further: nearly all actives have a fitted effect of over 20% in size
Summary of the method: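 Luminescent readout (One-Glo luciferase, 30 min room temperature) followed 24 hr compound treatment at 37 C of rPXR cells plated 2,000 per well and preincubated 5hr; qHTS format with compounds delivered in DMSO.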

[19] = qHTS assay to identify small molecule agonists of the progesterone receptor (PR) signaling pathway - cell viability counter screen (AID 1346799; calls by dose curve; further: nearly all actives have a fitted effect of over 45% in size)
Summary of the method: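 Cytotoxicity measured by CellTiter-Glo luminescence (30 min, RT) in the same wells as the PR beta-lactamase agonist read. Those HEK293T cells had 16 h compound treatment at 37 C in 2% charcoal-stripped FBS medium.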

[20] = biological target: Nuclear receptor subfamily 1 group I member 2 (Homo sapiens) (UniProt O75469); assay: CYP3A4 induction through human pregnane X receptor (PXR) by small molecules, qHTS assay (AID 1346984); further: nearly all actives have a fitted effect of over 40% in size
Summary of the method: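 DPX-2 HepG2 cells carrying a PXR response element and CYP3A4-promoter luciferase construct, treated with compounds 24 hr at 37C. Then P450-Glo CYP3A4 Luciferin-IPA substrate (3uM final) for 3 hr at 37C, One-Glo added, luminescence read.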
On the % scale 0 is the no-effect control and ±100 the full control effect.

Nuclear receptor subfamily 1 group I member 2 (Rattus norvegicus), sequence (Q9R1A7 whole entry, looked up): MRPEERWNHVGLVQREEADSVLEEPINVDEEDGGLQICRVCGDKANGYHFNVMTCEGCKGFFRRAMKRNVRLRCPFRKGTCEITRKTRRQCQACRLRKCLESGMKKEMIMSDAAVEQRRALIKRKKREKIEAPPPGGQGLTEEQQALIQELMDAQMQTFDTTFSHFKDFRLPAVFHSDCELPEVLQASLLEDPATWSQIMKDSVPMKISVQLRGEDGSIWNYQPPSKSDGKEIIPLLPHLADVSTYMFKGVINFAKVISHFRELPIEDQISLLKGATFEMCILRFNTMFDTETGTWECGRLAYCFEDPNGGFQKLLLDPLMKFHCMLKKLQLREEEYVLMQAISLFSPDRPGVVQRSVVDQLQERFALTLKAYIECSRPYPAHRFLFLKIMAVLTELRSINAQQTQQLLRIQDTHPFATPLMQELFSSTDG
Thyrotropin receptor (Homo sapiens), sequence (P16473 whole entry, looked up): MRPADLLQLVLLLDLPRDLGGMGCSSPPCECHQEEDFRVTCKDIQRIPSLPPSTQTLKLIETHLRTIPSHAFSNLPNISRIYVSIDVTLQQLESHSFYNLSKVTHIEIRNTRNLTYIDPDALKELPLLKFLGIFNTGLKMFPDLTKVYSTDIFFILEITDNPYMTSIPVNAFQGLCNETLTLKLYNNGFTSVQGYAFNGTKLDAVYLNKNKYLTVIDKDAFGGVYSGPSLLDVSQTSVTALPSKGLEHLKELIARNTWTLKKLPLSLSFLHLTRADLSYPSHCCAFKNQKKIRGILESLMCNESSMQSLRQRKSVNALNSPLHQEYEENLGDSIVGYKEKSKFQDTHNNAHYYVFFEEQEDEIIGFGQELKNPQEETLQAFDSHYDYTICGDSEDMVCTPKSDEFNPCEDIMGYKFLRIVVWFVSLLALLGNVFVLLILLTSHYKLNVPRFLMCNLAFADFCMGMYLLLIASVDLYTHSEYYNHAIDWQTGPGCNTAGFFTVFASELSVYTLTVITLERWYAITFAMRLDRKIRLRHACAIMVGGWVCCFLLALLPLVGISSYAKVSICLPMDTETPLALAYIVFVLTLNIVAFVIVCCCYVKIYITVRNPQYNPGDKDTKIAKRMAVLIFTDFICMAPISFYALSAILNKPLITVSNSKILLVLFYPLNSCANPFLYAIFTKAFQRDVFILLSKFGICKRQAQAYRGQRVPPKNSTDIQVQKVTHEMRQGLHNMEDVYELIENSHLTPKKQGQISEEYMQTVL
Progesterone receptor (Homo sapiens), sequence (P06401 whole entry, looked up): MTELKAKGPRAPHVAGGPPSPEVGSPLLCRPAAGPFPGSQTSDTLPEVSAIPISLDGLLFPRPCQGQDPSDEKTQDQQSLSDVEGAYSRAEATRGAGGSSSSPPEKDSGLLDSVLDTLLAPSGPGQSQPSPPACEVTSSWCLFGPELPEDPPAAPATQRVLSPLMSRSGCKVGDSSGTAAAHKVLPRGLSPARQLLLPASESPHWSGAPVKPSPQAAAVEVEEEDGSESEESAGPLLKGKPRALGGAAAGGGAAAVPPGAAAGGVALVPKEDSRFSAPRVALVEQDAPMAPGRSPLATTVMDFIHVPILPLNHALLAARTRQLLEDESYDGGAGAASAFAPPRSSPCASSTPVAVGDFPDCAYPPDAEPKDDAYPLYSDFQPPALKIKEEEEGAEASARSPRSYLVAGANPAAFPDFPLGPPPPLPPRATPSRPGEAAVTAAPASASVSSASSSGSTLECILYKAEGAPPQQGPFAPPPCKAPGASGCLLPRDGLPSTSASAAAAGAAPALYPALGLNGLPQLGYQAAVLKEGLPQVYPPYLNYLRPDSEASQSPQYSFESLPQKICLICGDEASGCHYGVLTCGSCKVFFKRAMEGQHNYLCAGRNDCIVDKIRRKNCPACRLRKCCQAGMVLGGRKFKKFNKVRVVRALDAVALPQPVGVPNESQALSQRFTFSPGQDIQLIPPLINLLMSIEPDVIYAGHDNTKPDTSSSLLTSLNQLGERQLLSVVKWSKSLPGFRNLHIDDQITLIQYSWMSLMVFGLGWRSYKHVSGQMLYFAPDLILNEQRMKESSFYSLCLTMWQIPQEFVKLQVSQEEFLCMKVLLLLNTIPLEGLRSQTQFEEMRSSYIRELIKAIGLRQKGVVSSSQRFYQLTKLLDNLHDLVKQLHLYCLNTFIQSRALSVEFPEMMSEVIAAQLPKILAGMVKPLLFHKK
Nuclear receptor subfamily 1 group I member 2 (Homo sapiens), sequence (O75469 whole entry, looked up): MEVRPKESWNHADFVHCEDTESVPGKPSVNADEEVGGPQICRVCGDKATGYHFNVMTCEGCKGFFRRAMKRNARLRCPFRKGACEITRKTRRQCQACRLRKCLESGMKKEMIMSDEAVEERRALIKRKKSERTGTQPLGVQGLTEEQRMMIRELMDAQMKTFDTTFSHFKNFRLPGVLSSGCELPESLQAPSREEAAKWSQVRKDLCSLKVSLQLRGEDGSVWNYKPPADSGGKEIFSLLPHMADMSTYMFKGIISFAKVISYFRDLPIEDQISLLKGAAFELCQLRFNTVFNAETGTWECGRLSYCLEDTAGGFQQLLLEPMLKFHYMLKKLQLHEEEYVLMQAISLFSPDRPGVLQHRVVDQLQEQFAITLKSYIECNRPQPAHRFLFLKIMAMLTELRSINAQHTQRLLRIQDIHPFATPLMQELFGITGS
Thyrotropin-releasing hormone receptor (Homo sapiens), sequence (P34981 whole entry, looked up): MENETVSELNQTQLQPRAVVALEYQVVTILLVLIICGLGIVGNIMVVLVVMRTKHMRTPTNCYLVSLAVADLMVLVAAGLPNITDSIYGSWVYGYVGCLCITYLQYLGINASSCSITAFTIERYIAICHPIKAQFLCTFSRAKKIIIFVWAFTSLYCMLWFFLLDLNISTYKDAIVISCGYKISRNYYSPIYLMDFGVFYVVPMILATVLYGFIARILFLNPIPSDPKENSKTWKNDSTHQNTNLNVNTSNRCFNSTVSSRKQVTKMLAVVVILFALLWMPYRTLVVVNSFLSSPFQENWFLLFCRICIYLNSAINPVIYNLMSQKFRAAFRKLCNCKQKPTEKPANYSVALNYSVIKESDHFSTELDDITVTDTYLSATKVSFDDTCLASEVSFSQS

O=C(O)c1ccc[n+]([O-])c1
inactive: Potency [1]

N#CCc1ccccc1[N+](=O)[O-]
inactive: Potency [2] | outcome [3] | Potency [4] | Potency [5] | Potency [6] | outcome [7] | outcome [8] | outcome [9] | outcome [10] | Potency [11] | outcome [12] | Potency [13] | outcome [14] | outcome [15]

CCN1CCCC(OC(=O)C(c2ccccc2)c2ccccc2)C1 (centres undefined)
inactive: Potency [2] | outcome [3] | Potency [4] | Potency [5] | outcome [16] | outcome [7] | outcome [8] | outcome [9] | outcome [10] | outcome [12] | Potency [13] | outcome [14] | outcome [15] | Potency [17] | max activation [18] 0.492%

CN(C)C(=O)Nc1ccccc1
inactive: Potency [2] | outcome [3] | Potency [4] | Potency [5] | Potency [19] | outcome [7] | outcome [8] | outcome [9] | outcome [10] | Potency [11] | outcome [12] | Potency [13] | outcome [14] | outcome [15] | Potency [17]

COc1cc(O)cc(O)c1
inactive: Potency [2] | outcome [3] | Potency [4] | Potency [6] | Potency [19] | outcome [16] | outcome [7] | outcome [8] | outcome [9] | outcome [10] | Potency [11] | outcome [12] | Potency [13] | outcome [14] | outcome [15] | Potency [17] | max activation [18] -1.94% | Potency [20]

CCCOCC(C)OCC(C)O (centres undefined)
inactive: Potency [2] | outcome [3] | Potency [4] | Potency [5] | outcome [16] | outcome [7] | outcome [8] | outcome [9] | outcome [10] | Potency [11] | outcome [12] | Potency [13] | outcome [14] | outcome [15]

O=C(O)c1cccc(C(=O)O)n1
inactive: Potency [2] | outcome [3] | Potency [4] | Potency [5] | Potency [6] | outcome [7] | outcome [8] | outcome [9] | outcome [10] | Potency [11] | outcome [12] | Potency [13] | outcome [14] | outcome [15] | Potency [17]

CCCCCOC(=O)Nc1nc(=O)n([C@@H]2O[C@H](C)[C@@H](O)[C@H]2O)cc1F
inactive: Potency [2] | outcome [3] | Potency [4] | Potency [6] | Potency [19] | outcome [16] | outcome [7] | outcome [8] | Potency [11] | outcome [12] | Potency [13] | outcome [14] | outcome [15] | Potency [17] | max activation [18] -1.91% | Potency [20] | Potency [1]

From PubChem BioAssay (Tox21)
